Results filed as inconclusive are left out. Activity calls are given as the source filed them. The rule behind the calls is not given here.
Test: qHTS Assay for Inhibitors of Influenza NS1 Protein Function: Viral Replication TCID50
Details: Influenza virus replication in cells, at 10 µM, stronger effect = lower value
Description: Influenza is a world-wide public health problem and emerging forms of the virus have the potential to cause a pandemic of equal or greater magnitude to the outbreaks recorded in 1918, 1957 or 1968. Vaccine development is proceeding and there also exist two classes of anti-influenza compounds. However these therapeutic modalities are neither fully effective nor widely enough available to fulfill global needs. In addition their potential usefulness against newly emergent strains is not known. Efforts are needed to develop novel agents against influenza virus, including broad-spectrum agents. Identification of small molecules that inhibit NS1 function either directly or by interfering with specific cellular pathways may be a key to increasing our defense against the virus.
We have miniaturized and optimized a cell based assay in which NS1 from influenza A is expressed in the budding yeast S. cerevisiae. NS1 is a multi-functional protein that counters the host innate immune response and facilitates viral versus cellular gene expression. Expression of NS1 causes a pronounced slow growth phenotype in yeast due to its intrinsic molecular activities. Small molecules that suppress the slow growth phenotype can be identified by a straightforward growth recovery assay using optical density (OD) as the measurement. The same yeast strain not expressing NS1 was used as positive control in the yeast growth recovery assay.
Hits resulting from the primary screen and other follow-up screens, were tested in two concentrations in this viral replication assay.
NIH Chemical Genomics Center [NCGC]
NIH Molecular Libraries Probe Centers Network [MLPCN]
Assay Submitter (PI): Daniel Engel, University of Virgina
Cell monolayers were infected at an m.o.i. of 0.1 for 48 h in the presence or absence of the compound, which was added at the beginning of infection. Virus titres were determined by TCID50 analysis (Reed, L. J. & Muench, H. (1938). A simple method of estimating fifty per cent endpoints. Am J Epidemiol 27, 493-497)

Row | SMILES | viral titer (log10 TCID50)
1 | COc1cc(-c2c3c(C)nn(-c4ccccc4)c3nc3[nH]c(=O)[nH]c(=O)c23)ccc1O | 8.66 (active)
2 | COc1ccc(-c2ccnc3c2c(C)nn3-c2ccc(F)cc2)cc1OC | 8.66 (active)
3 | COc1cc(-c2c(C#N)c(=O)[nH]c3c2c(C)nn3-c2ccccc2)cc(OC)c1OC | 7.66 (active)
4 | COc1ccc(-c2c(C#N)c(N)nc3c2c(C)nn3-c2ccc(C)cc2)cc1OC | 9 (active)
5 | COc1cc(-c2c(C#N)c(N)nc3c2c(C)nn3-c2ccc(F)cc2)cc(OC)c1OC | 9 (active)
6 | Cc1nn(-c2ccccc2)c2nc3[nH]c(=O)[nH]c(=O)c3c(-c3ccc4c(c3)OCO4)c12 | 8.33 (active)
7 | COc1cc(-c2c(C(=O)O)cnc3c2c(C)nn3-c2ccc(F)cc2)ccc1O | 8.5 (active)
8 | COc1ccc(-c2c(C#N)c(=O)[nH]c3c2c(C)nn3-c2ccc(F)cc2)cc1OC | 9 (active)
9 | COc1cc(-c2c(C#N)c(N)nc3c2c(C)nn3-c2ccc(C)cc2)cc(OC)c1OC | 8.66 (active)
10 | COc1ccc(-c2c(C#N)c(N)nc3c2c(C)nn3-c2ccccc2)cc1OC | 8.66 (active)
11 | COc1cc(-c2c(C#N)c(N)nc3c2c(C)nn3-c2ccc(C)c(C)c2)ccc1O | 8.5 (active)
12 | COc1cc(-c2c3c(C)nn(-c4ccccc4)c3nc3[nH]c(=O)[nH]c(=O)c23)cc(OC)c1O | 8.33 (active)
13 | COc1cccc(-c2ccnc3c2c(C)nn3-c2ccc(F)cc2)c1 | 8.5 (active)
14 | COc1ccc(-c2c(C#N)c(N)nc3c2c(C)nn3-c2ccc(F)cc2)cc1OC | 8.66 (active)
15 | COc1ccc(-c2c3c(C)nn(-c4ccccc4)c3nc3[nH]c(=O)[nH]c(=O)c23)cc1OC | 8.33 (active)
16 | COc1cc(-c2c(C#N)c(=O)[nH]c3c2c(C)nn3-c2ccccc2)ccc1O | 7.66 (active)
17 | COc1cc(-c2ccnc3c2c(C)nn3-c2ccccc2)ccc1O | 9 (active)
18 | COc1cc(-c2c(C#N)c(N)nc3c2c(C)nn3-c2ccc(C)cc2)ccc1O | 8.5 (active)
19 | COc1ccc(-c2c(C#N)c(N)nc3c2c(C)nn3-c2ccc(Cl)cc2)cc1OC | 9 (active)
20 | COc1ccc(-c2c(C#N)c(=O)[nH]c3c2c(C)nn3-c2ccccc2)cc1OC | 8.66 (active)

Same assay, conditions: Influenza virus replication in cells, viral titer, at 5 µM, stronger effect = lower value

Row | SMILES | viral titer (log10 TCID50)
21 | COc1cc(-c2c3c(C)nn(-c4ccccc4)c3nc3[nH]c(=O)[nH]c(=O)c23)ccc1O | 8.66
22 | COc1ccc(-c2ccnc3c2c(C)nn3-c2ccc(F)cc2)cc1OC | 9
23 | COc1cc(-c2c(C#N)c(=O)[nH]c3c2c(C)nn3-c2ccccc2)cc(OC)c1OC | 8.5
24 | COc1ccc(-c2c(C#N)c(N)nc3c2c(C)nn3-c2ccc(C)cc2)cc1OC | 9
25 | COc1cc(-c2c(C#N)c(N)nc3c2c(C)nn3-c2ccc(F)cc2)cc(OC)c1OC | 9
26 | Cc1nn(-c2ccccc2)c2nc3[nH]c(=O)[nH]c(=O)c3c(-c3ccc4c(c3)OCO4)c12 | 8.66
27 | COc1cc(-c2c(C(=O)O)cnc3c2c(C)nn3-c2ccc(F)cc2)ccc1O | 8.88
28 | COc1ccc(-c2c(C#N)c(=O)[nH]c3c2c(C)nn3-c2ccc(F)cc2)cc1OC | 9
29 | COc1cc(-c2c(C#N)c(N)nc3c2c(C)nn3-c2ccc(C)cc2)cc(OC)c1OC | 9
30 | COc1ccc(-c2c(C#N)c(N)nc3c2c(C)nn3-c2ccccc2)cc1OC | 9
31 | COc1cc(-c2c(C#N)c(N)nc3c2c(C)nn3-c2ccc(C)c(C)c2)ccc1O | 8.66
32 | COc1cc(-c2c3c(C)nn(-c4ccccc4)c3nc3[nH]c(=O)[nH]c(=O)c23)cc(OC)c1O | 8.66
33 | COc1cccc(-c2ccnc3c2c(C)nn3-c2ccc(F)cc2)c1 | 9
34 | COc1ccc(-c2c(C#N)c(N)nc3c2c(C)nn3-c2ccc(F)cc2)cc1OC | 8.66
35 | COc1ccc(-c2c3c(C)nn(-c4ccccc4)c3nc3[nH]c(=O)[nH]c(=O)c23)cc1OC | 9
36 | COc1cc(-c2c(C#N)c(=O)[nH]c3c2c(C)nn3-c2ccccc2)ccc1O | 8.5
37 | COc1cc(-c2ccnc3c2c(C)nn3-c2ccccc2)ccc1O | 9
38 | COc1cc(-c2c(C#N)c(N)nc3c2c(C)nn3-c2ccc(C)cc2)ccc1O | 8.5
39 | COc1ccc(-c2c(C#N)c(N)nc3c2c(C)nn3-c2ccc(Cl)cc2)cc1OC | 9
40 | COc1ccc(-c2c(C#N)c(=O)[nH]c3c2c(C)nn3-c2ccccc2)cc1OC | 9

— PubChem BioAssay AID602454 (National Center for Advancing Translational Sciences (NCATS), 2012)
